Screening data deposited in PubChem BioAssay by ICCB-Longwood Screening Facility, Harvard Medical School.
Sa helicase inh: blocks Staphylococcus aureus DNA helicase; purified S. aureus helicase, fluorescence unwinding assay; inhibition, % (test concentration not listed); 120,000 tested, 0.05% active; in the data active means inhibition above about 25%, passing the limit was not always enough
Sa growth 42C: S. aureus growth inhibition. AID 720641. 170,000 tested, 0.53% active. S. aureus RN4220 growth, OD600, 20 h, 42 °C; stronger effect = lower value. relative growth, % (no concentration beside the values);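 active means relative growth at most 50% at the other temperature and 20+ points below 30 °C, or under 10% at both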
Of the large screens only hits and unclear results are named; the others gave an inactive call. The full list was thinned out, with hits kept by preference.

O=S1(=O)CC(Sc2ccccc2)c2ccccc21 (stereo unspecified)	none (no result: Sa helicase inh)
C(=Nc1cccnc1)c1c[nH]c2ccccc12	Sa growth 42C 8.3
CCCn1c(NC(=O)CCC2CCCC2)nc2ccccc21	none
COc1cccc2c1OC1=C(C(=O)CC(C)(C)C1)C2CC(=O)c1ccc(O)cc1 (stereo unspecified)	none
Cc1nc(-c2ccc(OCC(=O)O)cc2)cs1	none
O=c1cc(C(F)(F)F)[nH]c2ccc(Br)cc12	none (no result: Sa helicase inh)
CN(C)S(=O)(=O)c1ccc(S(=O)(=O)N(Cc2ccccc2F)C2CC2)cc1	none
CCN1/C(=C/c2ccc3cc(C)ccc3[n+]2C)Sc2cc(OC)ccc21	Sa growth 42C -1.5
CCCCN(C)C(=O)c1ccc(Sc2ccc(Cl)cc2)c(NC(C)=O)c1	none
CCc1c(C)sc2c1CCN(Cc1ccccc1F)C2c1ccccc1 (stereo unspecified)	Sa growth 42C -1.3 (no result: Sa helicase inh)
O=C(Oc1cccc2cccnc12)C1CCCCC1	none
CC(C)S(=O)(=O)c1cnc(C(F)(F)F)nc1N	none (no result: Sa helicase inh)
O=C(CCc1nc2ccccc2s1)NCc1cccs1	none
O=S(=O)(c1cnc[nH]1)N1CCCCC1	none
CC1COc2c(N3CCN(C)CC3)c(F)cc3c(=O)c(C(=O)O)cn1c23 (stereo unspecified)	Sa growth 42C -0.5 (no result: Sa helicase inh)
Cc1cc(N2CCCCC2)nc(N2CCOCC2)n1	none
Cc1nc2c(C(=O)NCc3ccccc3Cl)c[nH]n2c(=O)c1Cc1cccc(Cl)c1	Sa growth 42C 0.6 (no result: Sa helicase inh)
O=C(CSc1nnc(NC(=O)Nc2ccccc2)s1)Nc1cccc(F)c1	none (no result: Sa helicase inh)
CC(C)CN(CC(C)C)S(=O)(=O)c1ccc(C(=O)O)cc1	none
CSc1nsc(SC)c1C(=O)NC(=O)N1CCSCC1	none (no result: Sa helicase inh)
CCCc1nc2c3ccccc3nc(=S)n2[nH]1	Sa growth 42C 1.7
Cc1cc(Nc2ccc(F)cc2)nc(-n2nc(C)cc2C)n1	Sa growth 42C 2.5 (no result: Sa helicase inh)
C[N+](C)(C)CCOc1ccc2nc(N)sc2c1	none
O=C(Oc1c(Cl)cc(Cl)c2cccnc12)c1ccco1	Sa growth 42C 1.7
Cc1cc(-c2ccc(S(=O)(=O)Nc3ccccc3)s2)on1	none
CCn1cc(C(=O)O)c(=O)c2cc(F)c(N3CCN(C(=O)c4ccccc4F)CC3)cc21	none
CCOC(=O)N1CCN(CCC(=O)c2ccc(Br)cc2)CC1	Sa growth 42C -1.7
CCOC(=O)c1c(-c2cccs2)csc1NC(=O)CSc1nncn1C	none
O=C(Nc1ncnc2sccc12)c1cccs1	none
c1ccc(-c2cccc(-c3ccccn3)n2)nc1	Sa growth 42C 2.4
Oc1c(Cl)cc(Cl)c2cccnc12	none (no result: Sa helicase inh)
Cc1ccc2c(c1)c1c3n2CC(O)CN=C3CCC1 (stereo unspecified)	none
c1cc2c(cc1C1CCCCC1)c1c3n2CCN=C3CCC1	Sa growth 42C -2.0
COc1ccc(-c2nsc(SCC(=O)N3CCCC3)n2)cc1	none
CCN(c1ccccc1)S(=O)(=O)c1ccc(NC(=O)c2nc(S(C)(=O)=O)ncc2Cl)cc1	Sa growth 42C -1.4 (no result: Sa helicase inh)
CCc1ccc2oc(-c3ccccc3)cc(=NCc3cccnc3)c2c1	Sa helicase inh 48
O=C(O)CCc1ccc(-c2cccs2)o1	none
CC(=O)Nc1ccc(S(=O)(=O)N2CCC(C)CC2)cc1	none
CN(CCc1ccccn1)C(=O)c1cccc(Oc2ccccc2)c1	none
CN(Cc1ccccc1)C(=O)c1ccccc1Cl	none
O=c1c(-c2cc(Br)cc3c2OCOC3)coc2ccccc12	none
CCN(CC)c1ccc2c(c1)CCCN2	Sa growth 42C 4.2
CCc1c(C)sc2c1CCN(C(=O)Nc1cc(OC)c(OC)c(OC)c1)C2c1ccccc1 (stereo unspecified)	none (no result: Sa helicase inh)
Cc1ccc(S(=O)(=O)c2nc(-c3ccccc3)oc2S(=O)(=O)c2ccc(C)cc2)cc1	none
CCCCCS(=O)(=O)c1oc(-c2cccs2)nc1S(=O)(=O)c1ccc(C)cc1	none (no result: Sa helicase inh)
CCCSc1ncc(Cl)c(C(=O)Nc2ccc(S(=O)(=O)N(C)c3ccccc3)cc2)n1	none (no result: Sa helicase inh)
Cc1nnc(SCC(=O)N(CC(C)C)C2CCS(=O)(=O)C2)s1 (stereo unspecified)	Sa helicase inh 26
N#Cc1c(NC(=O)C(F)(F)F)sc2c1CCCC2	Sa growth 42C -1.0
CCCCC(CC)c1nnc(N)s1 (stereo unspecified)	none
CS(=O)(=O)c1ccc(C(O)[C@H](CF)NC(=O)C(Cl)Cl)cc1 (stereo partly specified)	Sa growth 42C -0.8 (no result: Sa helicase inh)
CS(=O)(=O)c1nc(Oc2cccc(C(F)(F)F)c2)cc(Oc2cccc(C(F)(F)F)c2)n1	Sa growth 42C 32
CCC(C)(C(=O)NC1CCCC1)N(C)C(=O)c1ccc2c(c1)OCO2 (stereo unspecified)	none
CCn1cc(C(=O)O)c(=O)c2cc(F)c(N3CCN(C(=S)Nc4ccc5c(c4)OCO5)CC3)cc21	Sa growth 42C 0.2
CC(Oc1ccc(F)cc1)C(=O)Nc1nc(-c2ccc(F)cc2)ns1 (stereo unspecified)	Sa growth 42C 2.3 (no result: Sa helicase inh)
Cc1cc(C)c2ccc(NN)nc2c1O	none
O=C(Nc1nnc(N2CCCCCC2)s1)c1csc2c1CCCC2	none
COc1cccc(OC)c1/C(O)=C(\C#N)c1nc2ccccc2s1	Sa growth 42C 1.4
COc1ccc(-c2nsc(NC(=O)C(C)Oc3ccc(Cl)c(C)c3)n2)cc1 (stereo unspecified)	none (no result: Sa helicase inh)
C(=Nc1cccnc1)c1ccccc1	none
Cc1cccc(C(=O)Nc2nc3c(s2)CCCC3)c1	none (no result: Sa helicase inh)
Cc1[nH]c2ccc(C(=O)OCC(=O)Nc3nnc(-c4ccccc4)o3)cc2c1C	none
C=CC1=C(C(=O)O)N2C(=O)[C@@H](NC(=O)C(=NO)c3csc(N)n3)[C@H]2SC1	Sa growth 42C -0.1 (no result: Sa helicase inh)
CCn1cnc2cc(NC(=O)C3CCCCC3)ccc21	none
CCCCS(=O)(=O)c1oc(-c2ccc(F)cc2)nc1S(=O)(=O)c1ccc(C)cc1	Sa growth 42C 4.8 (no result: Sa helicase inh)
CO[C@H]1C[C@H](O[C@H]2[C@H](C)[C@@H](O[C@@H]3O[C@H](C)C[C@H](N(C)C)[C@H]3OC(C)=O)[C@@H](C)C[C@@]3(CO3)C(=O)[C@H](C)[C@@H](OC(C)=O)[C@@H](C)[C@@H](C)OC(=O)[C@@H]2C)O[C@@H](C)[C@@H]1OC(C)=O	Sa growth 42C 3.7 (no result: Sa helicase inh)
O=C(CSc1ccccn1)N1CCC(c2ccccc2)=N1	none
CC1(C)COC(c2ccc(C(C)(C)C)cc2)=N1	none (no result: Sa helicase inh)
CCCOC(=O)C(N)c1ccccc1 (stereo unspecified)	none
O=C(OC1CCOC1=O)c1cc(-c2ccco2)nc2ccccc12 (stereo unspecified)	none
CCN(CC)S(=O)(=O)c1ccc(Sc2nncs2)nc1	none
Cc1ccc(CNC(=O)c2c[nH]n3c(=O)c(Cc4ccc(F)cc4Cl)c(C)nc23)cc1	Sa growth 42C 0.6 (no result: Sa helicase inh)
COc1ccc(C(=O)N2CCc3cc(OC)c(OC)cc3C2C)cc1 (stereo unspecified)	none (no result: Sa helicase inh)
COC(=O)c1c(O)c2ccccc2oc1=O	none (no result: Sa helicase inh)
CCN1CCCC1CNCC(=O)Nc1ccc(C)c(Br)c1 (stereo unspecified)	none
CCCC1c2cccn2CCN1C(=O)NC1CCCCC1 (stereo unspecified)	none
CO[C@@]12[C@H](COC(N)=O)C3=C(C(=O)C(C)=C(N)C3=O)N1C[C@@H]1N[C@@H]12	Sa growth 42C 0.0 (no result: Sa helicase inh)
COc1ccccc1OCCN1CCN(CCOc2ccccc2OC)CC1	none
Cc1cc(NS(=O)(=O)c2ccc(N=Cc3ccccc3O)cc2)no1	none
CCSc1nsc(NC(=O)Nc2cccc(F)c2)n1	Sa growth 42C -0.7
COC(=O)CNC(c1ccccc1)c1cc(Br)ccc1NC(=O)c1ccc(Cl)cc1 (stereo unspecified)	none (no result: Sa helicase inh)
COc1ccc(-c2nc(CN3C(=O)CSc4ncccc43)c(C)o2)cc1OC	none
CCCCNC(=S)Nc1ccc(SC(F)F)cc1	Sa growth 42C 0.6
